This passage reports growth results from PubChem BioAssay (NCI).

Compounds without any hit were thinned out: in the full panel of roughly 83,000, 20% have a hit.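 Activity criterion: percent growth below 10, measured after cells in 96-well plates were exposed to a single compound concentration for 48 hours.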 Unmarked numbers belong to inactive results. Calls of active or inactive are those of the source.

Test systems include DU-145 prostate; K-562 leukemia; MALME-3M melanoma; MDA-MB-231 breast; RXF 393 renal; SF-268 CNS; SF-295 CNS; SF-539 CNS; UACC-257 melanoma; M14 melanoma; HCT-15 colon; HT29 colon; SNB-75 CNS; SNB-19 CNS; U251 CNS; PC-3 prostate; SK-MEL-5 melanoma; UACC-62 melanoma; LOX IMVI melanoma; SK-MEL-28 melanoma.
What all share (test): NCI-60 one-dose screen, 48 h (100 = growth as untreated, 0 = no growth, -100 = all killed)
What all share (settings): 10 µM unless noted

As to `COc1ccc(-c2[nH]c3ccccc3c2/C=C(\C#N)S(=O)(=O)c2ccccc2)cc1`, the growth was 12.3% in the test with DU-145 prostate; 33.8% in the test on K-562 leukemia; 73.6% with MALME-3M melanoma; 31.5% in the test on MDA-MB-231 breast; -12.2% (active) in the test on RXF 393 renal; 45.1% in the test on SF-268 CNS. For the same compound, the growth was -11.5% (active) with SF-295 CNS; -30.7% (active) in the test with SF-539 CNS; 73.2% in the test with UACC-257 melanoma; 20.2% in the test on M14 melanoma; 24.6% in the test with HCT-15 colon; 12.6% with HT29 colon. The growth in the test with SNB-75 CNS is 33.1%; in the test on SNB-19 CNS, 30.3%; in the test on U251 CNS, 24.2%; in the test on PC-3 prostate, 30.9%; in the test on SK-MEL-5 melanoma, 12.5%; in the test with UACC-62 melanoma, 22.6%. Besides, the growth in the test with LOX IMVI melanoma was 28.5%; with SK-MEL-28 melanoma, 54.2%.

Take `O=C(Nc1ccc(-n2ccc3c(NC(=O)c4ccccc4)nccc32)cc1)c1ccc(Cl)c(C(F)(F)F)c1`: the growth is 23.6% in the test with DU-145 prostate; -31.6% (active) with K-562 leukemia; 57.9% in the test with MALME-3M melanoma; 55.8% in the test with MDA-MB-231 breast; 18.4% in the test with RXF 393 renal; 28.7% in the test with SF-268 CNS. Also, the growth in the test with SF-295 CNS was 25.3%; with SF-539 CNS, 24.1%; with UACC-257 melanoma, 58.8%; in the test on M14 melanoma it was 31.5%; with HCT-15 colon, -32.9% (active); with HT29 colon it was -3.9% (active). Besides, the growth in the test on SNB-75 CNS is 60.3%; in the test with SNB-19 CNS it was 44.6%; with U251 CNS it was -51.6% (active); with PC-3 prostate, 42%; with SK-MEL-5 melanoma it was 27.1%; in the test with UACC-62 melanoma it was 40.6%. Besides, the growth is -28.8% (active) with LOX IMVI melanoma and 54.6% in the test with SK-MEL-28 melanoma.

In the case of `COc1ccc(OC)c(NCC(=O)n2nc(/C=C\c3ccc(O)c(OC)c3)cc2/C=C\c2ccc(O)c(OC)c2)c1`, the growth in the test with DU-145 prostate is 22.9%; with K-562 leukemia, 4.4% (active); in the test on MALME-3M melanoma, 23.3%; with MDA-MB-231 breast it was 15.7%; in the test with RXF 393 renal, -49.5% (active); in the test on SF-268 CNS it was 23.1%. Also, the growth was 24% in the test on SF-295 CNS; 0.158% (active) in the test on SF-539 CNS; 30.2% in the test with UACC-257 melanoma; 16.5% with M14 melanoma; 17.5% in the test with HCT-15 colon; -70.2% (active) with HT29 colon. Moreover, the growth is 25.5% with SNB-75 CNS; 16.7% with SNB-19 CNS; 4.56% (active) in the test on U251 CNS; 23.2% in the test on PC-3 prostate; 9.05% (active) in the test on SK-MEL-5 melanoma; 15.8% in the test on UACC-62 melanoma. For the same compound, the growth with LOX IMVI melanoma was 9.71% (active); in the test with SK-MEL-28 melanoma, 21.2%.

Take `CCOc1ccc(NC2=C(Cl)C(=O)c3ccccc3C2=O)cc1`: the growth is 102% in the test on DU-145 prostate; -2.3% (active) in the test on K-562 leukemia; 108% in the test with MALME-3M melanoma; 80.2% in the test on MDA-MB-231 breast; 105% in the test on RXF 393 renal; 94.2% in the test on SF-268 CNS. Also, the growth with SF-295 CNS was 94.3%; with SF-539 CNS it was 90.9%; with UACC-257 melanoma, 97.6%; in the test with M14 melanoma it was 68%; in the test with HCT-15 colon, -79.9% (active); with HT29 colon it was 98.2%. Besides, the growth is 81.3% with SNB-75 CNS; 62% with SNB-19 CNS; 56.9% with U251 CNS; 72.1% in the test on PC-3 prostate; 81.4% in the test on SK-MEL-5 melanoma; 78.6% in the test with UACC-62 melanoma. The growth in the test with LOX IMVI melanoma was -89.7% (active); with SK-MEL-28 melanoma, 46.9%.

Consider `CCOC(=O)CSc1nnc(-c2cc3c([nH]c4ccccc43)c(-c3cccc(O)c3)n2)n1-c1ccc(C)cc1`, for which the growth was -0.541% (active) in the test with DU-145 prostate; 16.8% with K-562 leukemia; 80.3% with MALME-3M melanoma; 45% with MDA-MB-231 breast; 79.5% in the test with RXF 393 renal; 74.7% in the test on SF-268 CNS. The growth with SF-295 CNS was 99.9%; in the test on SF-539 CNS, 78%; in the test on UACC-257 melanoma it was 91.3%; in the test with M14 melanoma, 44.5%; with HCT-15 colon, 42.7%; with HT29 colon it was 43%. In addition, the growth is 63.3% with SNB-75 CNS; 97.3% in the test with SNB-19 CNS; 54.9% with U251 CNS; 15.1% in the test with PC-3 prostate; 94.1% in the test with SK-MEL-5 melanoma; 85.2% in the test on UACC-62 melanoma. In addition, the figures for the growth with LOX IMVI melanoma and in the test on SK-MEL-28 melanoma were 32.6% and 79.9%, respectively.

Regarding `Nc1nc(=S)ss1`, the growth was 116% in the test on DU-145 prostate; 98.1% with K-562 leukemia; 111% with MALME-3M melanoma; 112% with MDA-MB-231 breast; 101% with RXF 393 renal; 108% with SF-268 CNS. The growth is 102% in the test with SF-295 CNS; 111% in the test on SF-539 CNS; 90.2% in the test on UACC-257 melanoma; 101% in the test on M14 melanoma; 91.8% in the test on HCT-15 colon; 105% in the test with HT29 colon. Besides, the growth with SNB-75 CNS is 89.3%; with SNB-19 CNS it was 103%; in the test on U251 CNS, 107%; in the test on PC-3 prostate, 90.7%; in the test with SK-MEL-5 melanoma, 110%; in the test on UACC-62 melanoma, 95.4%. The growth in the test on LOX IMVI melanoma was 103%; in the test on SK-MEL-28 melanoma, 113%.

On to `COc1ccc2c(c1)C(=O)/C(=C/c1cccc(OCC(=O)c3ccccc3)c1)O2`, for which the growth is 13.5% in the test on DU-145 prostate; -98.3% (active) in the test on K-562 leukemia; 45.1% in the test on MALME-3M melanoma; 67.3% with MDA-MB-231 breast; -56.8% (active) with RXF 393 renal; 36.2% in the test with SF-268 CNS. Further, the growth was 91.3% with SF-295 CNS; -14.7% (active) with SF-539 CNS; 42.9% in the test on UACC-257 melanoma; 49.8% with M14 melanoma; 31.8% in the test on HCT-15 colon; -15.7% (active) with HT29 colon. Also, the growth is -8.04% (active) with SNB-75 CNS; 99.1% in the test with SNB-19 CNS; 41.5% with U251 CNS; -43.4% (active) in the test with PC-3 prostate; 50.2% with SK-MEL-5 melanoma; 67% in the test with UACC-62 melanoma. Also, the growth in the test with LOX IMVI melanoma is -5.01% (active); in the test with SK-MEL-28 melanoma it was -11.1% (active).
